Records with an inconclusive call do not appear. Calls of active or inactive are those of the source. Unless noted, the call rests on the fitted dose curve; in most records, active means well fitted inhibition curve with a large enough effect; inconclusive means small, poorly fitted or top-dose-only effect; inactive means flat fitted curve, though single readings scatter.
How the values were obtained:
7G8 = assay: qHTS profiling for inhibitors of Plasmodium falciparum proliferation (AID 504749); further: nearly all actives have a fitted effect of over 60% in size; further: potency means the concentration at half of the fitted maximal effect;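 on activity, negative = inhibition: 0% = DMSO vehicle and full inhibition = artemisinin control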; conditions: P. falciparum in erythrocytes, SYBR Green DNA, 72 h; series mostly up to 28.7 µM
How it was run: (§1)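 Readout was DNA-dye fluorescence from lysed cultures, ex 485/em 535 nm. Parasitized red cells had grown 72 h with compound; data scaled between 0.29 uM artemisinin and DMSO wells and corrected using vehicle-only plates.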

AA1029 = assay: as above; conditions: P. falciparum in erythrocytes, SYBR Green DNA, 72 h; series mostly up to 28.7 µM
How it was run: as §1

AS120 = assay: as above; conditions: P. falciparum in erythrocytes, SYBR Green DNA, 72 h; series mostly up to 28.7 µM
How it was run: as §1

ATS95 = assay: as above; conditions: P. falciparum in erythrocytes, SYBR Green DNA, 72 h; series mostly up to 28.7 µM
How it was run: as §1

C2A = assay: as above; conditions: P. falciparum in erythrocytes, SYBR Green DNA, 72 h; series mostly up to 28.7 µM
How it was run: as §1

CP185 = assay: as above; conditions: P. falciparum in erythrocytes, SYBR Green DNA, 72 h; series mostly up to 28.7 µM
How it was run: as §1

CP191 = assay: as above; conditions: P. falciparum in erythrocytes, SYBR Green DNA, 72 h; series mostly up to 28.7 µM
How it was run: as §1

CP194 = assay: as above; conditions: P. falciparum in erythrocytes, SYBR Green DNA, 72 h; series mostly up to 28.7 µM
How it was run: as §1

[1] = qHTS drug screen for cell cycle checkpoint inhibitors in PARPi-resistant BRCA-mutant ovarian cancer cell lines. (AID 1963452; calls by dose curve); conditions: PEO1/OlaR viability, CellTiter-Glo luminescence, 96 h, stronger effect = lower value
How it was run: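 PEO1, PEO4 and PEO1/OlaR ovarian cancer cells, 600 per well, exposed 96 h at 37C to a dilution series. Viability read by CellTiter-Glo luminescence, normalized to DMSO and empty wells; activity summarized as Z-AUC.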

[2] = qHTS profiling for inhibitors of Plasmodium falciparum proliferation (AID 504749); further: potency means the concentration at half of the fitted maximal effect;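 on activity, negative = inhibition: 0% = DMSO vehicle and full inhibition = artemisinin control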; on all read-outs here: nearly all actives have a fitted effect of over 60% in size; conditions: P. falciparum in erythrocytes, SYBR Green DNA, 72 h; for activity, negative = inhibition: at 28.7 µM (top of the series)
How it was run: as §1

3D7 = assay: as above; conditions: P. falciparum in erythrocytes, SYBR Green DNA, 72 h; series mostly up to 28.7 µM
How it was run: as §1

ATS189 = assay: as above; conditions: P. falciparum in erythrocytes, SYBR Green DNA, 72 h; series mostly up to 28.7 µM
How it was run: as §1

CP192 = assay: as above; conditions: P. falciparum in erythrocytes, SYBR Green DNA, 72 h; series mostly up to 28.7 µM
How it was run: as §1

CP201 = assay: as above; conditions: P. falciparum in erythrocytes, SYBR Green DNA, 72 h; series mostly up to 28.7 µM
How it was run: as §1

CP203 = assay: as above; conditions: P. falciparum in erythrocytes, SYBR Green DNA, 72 h; series mostly up to 28.7 µM
How it was run: as §1

[3] = measured here: PEO1 parental Z-AUC

Structure (SMILES): CC(NCCC(c1ccccc1)c1ccccc1)c1ccccc1 (stereo not given)
- Potency (7G8): 2.24 µM (active)
- Potency (AA1029): 12.6 µM (active)
- Potency (AS120): 11.2 µM (active)
- Potency (ATS95): 11.2 µM (active)
- Potency (C2A): 10 µM (active)
- Potency (CP185): 8.91 µM (active)
- Potency (CP191): 10 µM (active)
- Potency (CP194): 15.1 µM (active)

Structure (SMILES): CNC[C@H](O)[C@@H](O)[C@H](O)[C@H](O)CO
- Z-AUC [1]: -0.453 (inactive)
- Z-AUC [1, 3]: -0.0353
- Z-AUC ([1]; measured here: PEO4 Z-AUC): 0.238

Structure (SMILES): CC(C)N(CCC(=O)c1ccc2ccccc2c1)Cc1ccccc1
- Z-AUC [1]: -1.4 (inactive)
- Z-AUC [1, 3]: -0.867
- Z-AUC ([1]; measured here: PEO4 Z-AUC): -0.853

Structure (SMILES): C[C@H]1C[C@H]2[C@@H]3CCC4=CC(=O)C=C[C@]4(C)[C@H]3C(=O)C[C@]2(C)[C@@]1(O)C(=O)CO
- Z-AUC [1]: 1.47 (inactive)
- Z-AUC [1, 3]: 0.72
- Z-AUC ([1]; measured here: PEO4 Z-AUC): 0.786

Structure (SMILES): O=C(Nc1ccc(Cl)cc1)Nc1ccc(Cl)c(Cl)c1
- Potency ([2]; parasite line A): 3.16 µM (active)
- Potency ([2]; parasite line B): 3.98 µM (active)
- Potency (3D7): 5.01 µM (active)
- Potency (7G8): 0.501 µM (active)
- Potency (AA1029): 5.62 µM (active)
- Potency (AS120): 2.24 µM (active)
- Potency (ATS189): 3.16 µM (active)
- Potency (ATS95): 3.16 µM (active)
- Potency (C2A): 3.16 µM (active)
- Potency (CP185): 2.51 µM (active)
- Potency (CP191): 2.82 µM (active)
- Potency (CP192): 9.53 µM (active)
- Potency (CP194): 6.01 µM (active)
- Potency (CP201): 7.57 µM (active)
- Potency (CP203): 4.26 µM (active)

Structure (SMILES): CCCCCCOC(=O)NC(=N)c1ccc(NCc2nc3cc(C(=O)N(CCC(=O)OCC)c4ccccn4)ccc3n2C)cc1
- Z-AUC [1]: 1.19 (inactive)
- Z-AUC [1, 3]: 0.495
- Z-AUC ([1]; measured here: PEO4 Z-AUC): 0.615

Structure (SMILES): O=[N+]([O-])c1ccc(O)c2ncccc12
- Z-AUC [1]: -0.66 (inactive)
- Z-AUC [1, 3]: -0.828
- Z-AUC ([1]; measured here: PEO4 Z-AUC): -1.06
- Potency (3D7): 11.2 µM (active)
- Potency (7G8): 11.2 µM (active)
- Potency (AS120): 10 µM (active)
- Potency (C2A): 12.6 µM (active)
- Potency (CP191): 12.6 µM (active)

Structure (SMILES): O=S(=O)(O)c1ccc2nc(-c3ccccc3)[nH]c2c1
- activity, negative = inhibition ([2]; parasite line A): 7.74% (inactive)
- activity, negative = inhibition ([2]; parasite line B): 3.12% (inactive)
- Potency (3D7): inactive
- Potency (7G8): inactive
- Potency (AA1029): inactive
- Potency (AS120): inactive
- Potency (ATS189): inactive
- Potency (ATS95): inactive
- Potency (C2A): inactive
- Potency (CP185): inactive
- Potency (CP191): inactive
- Potency (CP192): inactive
- Potency (CP194): inactive
- Potency (CP201): inactive
- Potency (CP203): inactive

Structure (SMILES): COc1c(C)c2c(c(O)c1C/C=C(\C)CCC(=O)OCCN1CCOCC1)C(=O)OC2
- Z-AUC [1]: 0.671 (inactive)
- Z-AUC [1, 3]: 0.614
- Z-AUC ([1]; measured here: PEO4 Z-AUC): 0.906

Structure (SMILES): CN1CCCN(C(c2ccccc2)c2ccc(Cl)cc2)CC1 (stereo not given)
- Potency (7G8): 8.91 µM (active)
- Potency (AA1029): 7.94 µM (active)
- Potency (AS120): 11.2 µM (active)
- Potency (ATS189): 10 µM (active)
- Potency (ATS95): 11.2 µM (active)
- Potency (C2A): 11.2 µM (active)
- Potency (CP191): 10 µM (active)

Structure (SMILES): C[C@H]1C[C@@H]2[C@H]([C@@H](O)C[C@@]3(C)[C@H]2CC[C@]3(O)C(=O)CO)[C@@]2(C)C=CC(=O)C=C12
- Z-AUC [1]: -1.46 (inactive)
- Z-AUC [1, 3]: -0.672
- Z-AUC ([1]; measured here: PEO4 Z-AUC): -1.34

Structure (SMILES): O=C1NC(=O)/C(=C/c2ccc3c(c2)OC(F)(F)O3)S1
- Z-AUC [1]: -0.958 (inactive)
- Z-AUC [1, 3]: -0.173
- Z-AUC ([1]; measured here: PEO4 Z-AUC): -0.926

Structure (SMILES): Nc1ncnc2nc[nH]c12
- activity, negative = inhibition ([2]; parasite line A): -12.9% (inactive)
- activity, negative = inhibition ([2]; parasite line B): -6.26% (inactive)
- Potency (3D7): inactive
- Potency (7G8): inactive
- Potency (AA1029): inactive
- Potency (AS120): inactive
- Potency (ATS189): inactive
- Potency (ATS95): inactive
- Potency (C2A): inactive
- Potency (CP185): inactive
- Potency (CP191): inactive
- Potency (CP192): inactive
- Potency (CP194): inactive
- Potency (CP201): inactive
- Potency (CP203): inactive

Structure (SMILES): O=[N+]([O-])c1cncn1CCN1CCOCC1
- Z-AUC [1]: 1.32 (inactive)
- Z-AUC [1, 3]: 1.34
- Z-AUC ([1]; measured here: PEO4 Z-AUC): 1.02

Structure (SMILES): CCN(CC)CCOc1ccc(/C(=C(\Cl)c2ccccc2)c2ccccc2)cc1
- Z-AUC [1]: -0.751 (inactive)
- Z-AUC [1, 3]: -0.39
- Z-AUC ([1]; measured here: PEO4 Z-AUC): -0.613

Structure (SMILES): CN1CCC(Nc2ncc3ncnc(Nc4ccc(F)c(Cl)c4)c3n2)CC1
- Potency ([2]; parasite line A): 8.91 µM (active)
- Potency ([2]; parasite line B): 10 µM (active)
- Potency (7G8): 2.51 µM (active)
- Potency (AA1029): 10 µM (active)
- Potency (C2A): 11.2 µM (active)
